Assay outcomes from PubChem.
Shown are actives, neighbours in structure and some others; about 4.7% of the full set was active somewhere.
TROY signal inh = TROY signaling inhibition | Q293 LMP1-TROYcd NF-kB luciferase reporter, 4 h | inhibition, % at 10 µM | 360,000 compounds, 0.98% hits;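 active = compounds whose plate-normalised and pattern-corrected inhibition of the luciferase reporter signal at the single screening dose is 50% or more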
TWEAK-Fn14 inh = blocks TWEAK-Fn14 interaction in a reporter cell assay; inhibition, % at 10 µM; 360,000 compounds, 2% hits; AID 1159606; TWEAK-stimulated Fn14 reporter cells, luciferase luminescence, 8 h; in the data active = inhibition above about 50%
HSP90 inh = blocks HSP90-mediated luciferase refolding in reticulocyte lysate; inhibition, % at 5.6 µM; 290,000 compounds, 0.91% hits; AID 1789; Rabbit reticulocyte lysate, luciferase refolding luminescence, 3 h;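 active = inhibition above the screen-wide mean plus 3 SD, computed separately per campaign, cut at about 16% in these data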;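 also: 0% = DMSO wells and 100% = 60 µM geldanamycin wells; inhibitors lower the luminescence because luciferase stays unfolded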
HSF1 activator = increases HSF-1 driven luciferase reporter signal; activation, % at 9 µM; NIH3T3-HGL HSF-1 luciferase reporter, MG132, 8 h; 100% = twice DMSO control signal; 300,000 compounds, 1.7% hits;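 active = mean replicate activation of at least 50% with a set share of replicates each reaching 50%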;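 also: 0% = median of the neutral control wells and 100% = twice that signal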
EBV LMP1 NFkB = Epstein-Barr LMP1 NF-kappaB reporter inhibition | AID 504558 | LMP1-induced NF-kappaB luciferase reporter cells, luminescence | 350,000 compounds, 0.69% hits | inhibition, % at 12.5 µM; in the data active = inhibition above about 41%;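 also: 0% = neutral control wells and 100% = reference inhibitor control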
HSF1 inh = HSF1 inhibition; NIH3T3-HGL HSE-luciferase, MG132-induced, luminescence 8 h; stronger effect = lower value; activity change, negative = inhibition, % at 7.5 µM (by protocol); AID 2098; 300,000 compounds, 0.77% hits;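 active = more than half of replicate wells show activity change below -50%, luminescence cut by over half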;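 also: luciferase reports HSF-1 transcriptional activity via heat shock element; 0% = median of DMSO wells and -100% = zero luminescence signal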
HSP90 confirm = confirmation of HSP90 inhibitors. shares compounds with HSP90 inh. rabbit reticulocyte lysate, luciferase refolding luminescence, 3 h. inhibition, % at 5.9 µM. 2,300 compounds, 64% hits. AID 1846; in the data active = inhibition above about 18%;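 also: 0% = vehicle wells and 100% = reference inhibitor wells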
luciferase ctr = blocks native firefly luciferase in HSP90 counter-screen | inhibition, % at 5.9 µM | shares compounds with HSP90 inh | 2,300 compounds, 48% hits | purified native firefly luciferase, luminescence;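 active = inhibition above the mean inhibition of all tested sample wells plus 3 SD, cut at about 10% in these data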;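 also: 0% = DMSO with luciferase and 100% = wells lacking luciferase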
Target sequence (P08659 whole entry, looked up): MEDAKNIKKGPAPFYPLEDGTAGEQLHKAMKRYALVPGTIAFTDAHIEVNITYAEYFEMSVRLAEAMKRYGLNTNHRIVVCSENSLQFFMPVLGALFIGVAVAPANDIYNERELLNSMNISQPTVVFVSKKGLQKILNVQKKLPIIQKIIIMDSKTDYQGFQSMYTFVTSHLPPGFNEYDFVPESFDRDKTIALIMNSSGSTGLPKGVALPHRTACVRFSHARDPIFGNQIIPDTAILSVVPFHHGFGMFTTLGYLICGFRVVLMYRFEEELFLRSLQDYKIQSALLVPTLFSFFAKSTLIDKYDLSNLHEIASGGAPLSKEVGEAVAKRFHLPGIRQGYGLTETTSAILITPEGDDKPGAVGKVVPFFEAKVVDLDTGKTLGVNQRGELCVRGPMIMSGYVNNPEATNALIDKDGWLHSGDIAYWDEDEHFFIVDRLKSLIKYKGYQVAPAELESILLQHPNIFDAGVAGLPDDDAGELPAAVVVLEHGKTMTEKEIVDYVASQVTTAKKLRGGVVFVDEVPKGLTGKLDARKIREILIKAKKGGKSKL
* marks the source's active call; other numbers are inactive results; u = inconclusive; x = not tested or not shown.

SMILES	TROY signal inh	TWEAK-Fn14 inh	HSP90 inh	HSF1 activator	EBV LMP1 NFkB	HSF1 inh	HSP90 confirm	luciferase ctr
CCc1nc2ccc(C(=O)Nc3cccc(OC)c3)cn2c1N(C)Cc1ccc(OC)cc1	6	15	x	x	x	x	x	x
CN=c1scc(-c2cccs2)n1/N=C/c1ccc(O)c(O)c1O	89*	87*	24*	-51	17	u	87*	78*
Cc1cc(CC(C)C)n(-c2nc3ccccc3c(=O)n2OCc2ccccc2)n1	-46	22	18*	-44	0	-40	15	9.5*
O=C(Nc1ccc2[nH]ccc2c1)c1ccc(F)cc1	-47	20	53*	34	28	14	64*	46*
C(=NN1CCCCCC1)c1cccc2ccccc12	21	14	x	x	-12	x	x	x
CC(=O)Nc1cccc(NC(=O)CSc2nc(C3CC3)nc3ccccc23)c1	9	31	-2	-3	23	3	x	x
COc1cc(/C=C2/SC(=S)N(Cc3ccccc3)C2=O)ccc1OS(C)(=O)=O	-25	-32	8	5	39	6	x	x
N#Cc1cc2cc3c(cc2nc1SCC(=O)N1CCOCC1)OCCO3	76*	97*	21*	-44	37	u	17*	-3
CN1CCOc2c1cnn(CCO)c2=O	10	-14	x	x	x	x	x	x
CC(=O)NN1C(=O)c2ccc3c4c(ccc(c24)C1=O)C(=O)N(NC(C)=O)C3=O	-24	11	45*	-41	5	-24	30*	-2
O=C(NCc1ccc(Cl)nc1)c1csc([C@@H]2C[C@H](O)[C@@H](CO)O2)n1	6	4	x	x	x	x	x	x
O=[N+]([O-])c1ccc(-c2ccc(C=Nc3cccc4ccccc34)o2)cc1	63*	62*	18*	11	-3	1	0	-8
CCc1nnc(NC(=O)CSc2nc(C)c3c(c2C#N)CCCC3)s1	65*	58*	21*	-55	0	-45	7	0
c1ccc2c(c1)CC1(CCCC1)n1nnnc1-2	5	8	18*	-5	-4	-5	0	-4
Cc1cc(C)n(C(=O)c2c([N+](=O)[O-])cnn2C)n1	11	12	72*	5	0	-5	-4	-10
O=C(NNC(=S)NCc1ccco1)c1ccccc1Br	-3	3	3	27	2	1	x	x
CC(=O)Nc1ccc(-c2ccnc3c2CC(C)(C(=O)Nc2ccc(F)c(Cl)c2)O3)cc1 (stereo not given)	-10	-32	x	x	x	x	x	x
O=C(Cn1nnc(-c2ccc(Cl)cc2)n1)NC(=O)NC1CCCC1	-5	15	x	x	-6	x	x	x
OC(CSc1nnnn1-c1ccccc1)Cn1c2ccccc2c2ccccc21 (stereo not given)	8	1	x	x	x	x	x	x
COc1cc(C(=O)Nc2ccc(C(=O)O)cc2)ccc1OC(C)=O	13	15	4	0	3	0	x	x
CC(=O)Oc1ccccc1/C=C/c1nc2ccccc2c(=O)o1	1	62*	32*	12	45*	-5	45*	-8
Cc1cccc(NC(=O)c2ccc3c(Cl)c4c(nc3c2)CCCC4)n1	71*	63*	17*	-44	-34	-41	58*	47*
CC1(C(=O)NS(=O)(=O)c2ccc(F)cc2F)CCN1C(=O)C1(c2ccc(Cl)cc2)CCC1 (stereo not given)	5	9	x	x	x	x	x	x
Cc1onc(-c2c(F)cccc2Cl)c1C(=O)Nc1ccc(S(=O)(=O)N2CCOCC2)cc1	7	4	x	x	-24	x	x	x
CCOC(=O)N1CCN(C(=O)c2ccc3c(c2)N(C)C(=O)/C(=C\c2ccc(OCC)c(OC)c2)S3)CC1	30	18	5	10	25	0	x	x
SMILES	TROY signal inh	TWEAK-Fn14 inh	HSP90 inh	HSF1 activator	EBV LMP1 NFkB	HSF1 inh	HSP90 confirm	luciferase ctr
Cn1c2ccccc2c(=O)c2cc(C#CC3(O)CCCCC3)ccc21	88*	90*	72*	-87	11	-85*	76*	71*
CCCCc1ccc(S(=O)(=O)NC(=O)C2(C)CCN2C(=O)Cc2ccccc2)cc1 (stereo not given)	-13	2	x	x	x	x	x	x
O=C(OCC(F)(F)F)c1cccc(COc2ccc3ccccc3c2)c1	-53	-2	25*	-66	79*	-62*	93*	22*
O=C(N/N=C\c1c(O)ccc2ccccc12)c1ccc(O)cc1	1	-2	-4	42	35	31	x	x
COn1c(-c2ccccc2)nc2c1CCc1c-2no[n+]1[O-]	7	5	2	5	14	-6	x	x
Cc1ccc2nc(-c3cccc(N)c3)oc2c1	36	78*	23*	40	5	12	67*	64*
CCOc1ccccc1C(=O)N/N=C/c1coc2ccc(C)cc2c1=O	28	18	-3	x	-8	x	x	x
CC(C)c1ccc(NC(=O)c2cc(-c3cc(F)ccc3OCC3CCCO3)n[nH]2)cc1 (stereo not given)	-15	-30	x	x	x	x	x	x
Cc1cc(C(=O)CSc2ccc(F)cc2)cc(C)c1OC(=S)N(C)C	x	100*	75*	-65	24	-62*	70*	74*
S=C(NCCc1ccccn1)NC1CCCCC1	-42	-24	23*	27	-5	8	1	-11
COc1ccc(CCN(/C=C2\Sc3ccccc3C2=O)C(C)=O)cc1OC	56*	0	25*	13	x	-3	1	-5
S=C(c1ccc(N2CCCC2)c(Br)c1)N1CCCCC1	-17	31	22*	-2	-3	-3	0	-18
CC(C)(C)c1ccc(C(=O)Nc2ccc(C=C(C#N)C#N)cc2)cc1	-5	-2	39*	-14	-3	-17	45*	-16
COC(=O)c1nn(-c2ccc3c(c2)CCN3C(C)=O)cc1O	76*	103*	85*	-61	55*	-58*	88*	74*
CN(C)c1ccc(/C=C/C=C2/SC(=S)N(c3ccccc3)C2=O)cc1	-48	13	34*	-24	5	-22	21*	12*
Cn1cc(/C=C/C(=O)c2ccccc2)c2ccccc21	21	71*	20*	62*	-12	23	36*	45*
CCOc1ccc(C(=O)OCC(=O)NCc2ccco2)cc1OCC	-16	-1	31*	-2	0	6	-2	-7
CC1CCCCN1C(=O)c1cc(-c2ccc3c(c2)OCO3)on1 (stereo not given)	12	24	7	-1	-32	6	x	x
O=C(Cc1ccc(-n2c(=O)c3sccc3n(CC(=O)Nc3ccccc3)c2=O)cc1)NCc1ccco1	4	4	1	5	-2	-4	x	x
COc1ccc(-c2csc(NC(=O)c3c(OC)cccc3OC)n2)cc1	9	-14	2	-4	7	-7	x	x
Cc1ccc2[nH]c(=O)c(COC(=O)C3CCCCC3)cc2c1	4	-9	44*	-10	6	-8	-1	-16
